Among the data in PubChem BioAssay (NCATS) are outcome and Potency values, retold here.

Each structure is given as a SMILES string. Records with an inconclusive call do not appear. A call without a number means that no potency is given here. Calls of active or inactive are those of the source. The call rests on the fitted dose curve; in most records, active means well fitted curve in the direction sought with a large enough effect; inconclusive means small, poorly fitted or top-dose-only effect, or another doubt; inactive means no such curve, though single readings can be large; an effect the other way counts as inactive or inconclusive.

One test in a line: qHTS of Nrf2 Activators: LOPAC Validation (AID 624149). As to conditions: Nrf2/ARE reporter cell assay; series mostly up to 46.1 µM. The gist of the method:
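AREc32_Fluc cells, 1000/well in OPTI-MEM with 5% FBS, grown overnight, then exposed to compounds for 24 hr at 37 deg C, 5% CO2. ARE-driven firefly luciferase read by Steady-Glo luminescence after 30 min at RT.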
Background: Quantitative high-throughput screening tests each substance at several concentrations.
For `Cn1cnc([N+](=O)[O-])c1Sc1ncnc2nc[nH]c12`, the outcome was inactive.
The same measure, in the same setting: then `Cc1cc2c(C(C)C)c(O)c(O)c(C=O)c2c(O)c1-c1c(C)cc2c(C(C)C)c(O)c(O)c(C=O)c2c1O`, with “inactive”; and `O=NN(CCCl)C(=O)NCCCl`, with “inactive”.
On the same count and under the same terms, to `NC(=O)c1cnccn1` belongs “inactive”.
On the same count and under the same terms, then `O=C1CCC(N2C(=O)c3ccccc3C2=O)C(=O)N1` (stereo unspecified), with “inactive”.
In the case of `O=c1[nH]cnc2[nH]ncc12`, the result was inactive.
Still for that read-out and setting: then `NC[C@H](O)c1ccc(O)c(O)c1`, with “inactive”; and `CNC[C@H](O)c1cccc(O)c1`, with “inactive”; and `CC(=O)Oc1ccccc1C(=O)O`, with “inactive”.
The same measure, in the same setting: to `NC(N)=NC(=O)c1nc(Cl)c(N)nc1N` belongs “inactive”; to `Cc1[nH]c(=O)c(C#N)cc1-c1ccncc1`, “inactive”.
Consider `NS(=O)(=O)c1cc2c(cc1Cl)NC=NS2(=O)=O`, for which the compound was called inactive.
Still for that read-out and setting: to `Cc1ccccc1C(OCCN(C)C)c1ccccc1` (stereo unspecified) belongs “inactive”.

Another test can be described thus: HTS Assay for Allosteric Antagonists of the Human D2 Dopamine Receptor: Hit Validation in HTRF (AID 624455). Further: potency means the concentration at half of the fitted maximal effect.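 Further: stable D1 dopamine receptor cell line scored for blocking the D1 response.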 As to conditions: Cells stably expressing D1 dopamine receptor, inhibition mode; series mostly up to 46.1 µM. The method, boiled down: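 Hit validation in cells stably expressing the D1 dopamine receptor, run in HTRF format. Compounds were tested for their ability to inhibit the D1-mediated response.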
Turning to `Cn1cnc([N+](=O)[O-])c1Sc1ncnc2nc[nH]c12`, the Potency result was “inactive”.
On the same count and under the same terms, to `Cc1cc2c(C(C)C)c(O)c(O)c(C=O)c2c(O)c1-c1c(C)cc2c(C(C)C)c(O)c(O)c(C=O)c2c1O` belongs “inactive”; to `O=NN(CCCl)C(=O)NCCCl`, “inactive”; to `NC(=O)c1cnccn1`, “inactive”.
Turning to `O=C1CCC(N2C(=O)c3ccccc3C2=O)C(=O)N1` (stereo unspecified), the Potency result was “inactive”.
On to `O=c1[nH]cnc2[nH]ncc12`, for which the Potency entry is “inactive”.
As to `NC[C@H](O)c1ccc(O)c(O)c1`, the Potency is 291 nM (active).
On the same count and under the same terms, to `CNC[C@H](O)c1cccc(O)c1` belongs 1840 nM (active); to `Nc1ncnc2nc(-c3ccc(N4CCOCC4)nc3)cc(-c3cccc(Br)c3)c12`, “inactive”.
For the compound `CC(=O)Oc1ccccc1C(=O)O`, the Potency result was “inactive”.
For the compound `NC(N)=NC(=O)c1nc(Cl)c(N)nc1N`, the Potency entry was “inactive”.
Same read-out and setting: then `CCCC(CCC)C(=O)O`, with “inactive”; and `CC(C)(C)NCC(O)c1ccc(O)c(CO)c1` (stereo unspecified), with “inactive”.
Take `Cc1[nH]c(=O)c(C#N)cc1-c1ccncc1`: the Potency result was “inactive”.
Take `NS(=O)(=O)c1cc2c(cc1Cl)NC=NS2(=O)=O`: the Potency entry was “inactive”.
As to `Cc1ccccc1C(OCCN(C)C)c1ccccc1` (stereo unspecified), the Potency result was “inactive”.

A short description of the next test: Cytotoxicity counterscreen for NFkB agonists and antagonists (AID 624476).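 Further: cells exposed to compound for 48 hours.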 Further: potency means the concentration at half of the fitted maximal effect. As to conditions: NFkB reporter cell line viability counterscreen; series mostly up to 46.1 µM. (Counterscreens check selectivity or assay interference.)
Take `C[C@@H]1C[C@H]2[C@@H]3CCC4=CC(=O)C=C[C@]4(C)C3(F)[C@@H](O)C[C@]2(C)[C@@]1(O)C(=O)CO` (stereo partly specified): the Potency entry was “inactive”.
Still for that read-out and setting: then `COc1ccccc1[C@H](c1cccc2ccccc12)[C@@](C)(C#N)C(=O)N1CCC(c2cccc(C(F)(F)F)c2)CC1`, with “inactive”.
On to `COc1ccc2c3n(c(=NC(=O)c4cccnc4)nc2c1OC)CCN3`, for which the Potency was 1870 nM (active).
On the same count and under the same terms, to `Cc1csc(NC(=O)c2sc3nc4c(c(C(F)(F)F)c3c2N)CCC4)n1` belongs “inactive”.
On the same count and under the same terms, then `CNC(=O)c1ccccc1Sc1ccc2c(/C=C/c3ccccn3)n[nH]c2c1`, with “inactive”.
On to `CC(C)(N)C(=O)N[C@H](COCc1ccccc1)C(=O)N1CCC2(CC1)CN(S(C)(=O)=O)c1ccccc12`, for which the Potency entry is “inactive”.
Still for that read-out and setting: to `CC(C)OC(=O)C1=CN(C(=O)c2ccc(F)c(F)c2)CC(C)(C)c2c1[nH]c1ccccc21` belongs “inactive”; to `CC(c1cc2ccccc2s1)N(O)C(N)=O` (stereo unspecified), “inactive”; to `NC(=O)c1ccc(-c2nc(-c3ccc4c(c3)OCO4)c(-c3ccccn3)[nH]2)cc1`, “inactive”.
Same read-out and setting: then `O=C1[C@H](Cc2ccc(O)cc2)N2C(=O)CCN(C(=O)NCc3ccccc3)[C@H]2CN1Cc1cccc2ccccc12`, with “inactive”; and `CO[C@@H]1[C@H](N(C)C(=O)c2ccccc2)C[C@H]2O[C@]1(C)n1c3ccccc3c3c4c(c5c6ccccc6n2c5c31)C(=O)NC4`, with “inactive”; and `CC1(C)SCCN(S(=O)(=O)c2ccc(OCC#CCO)cc2)[C@@H]1C(=O)NO`, with “inactive”.
The same measure, in the same setting: then `CC[C@@H](C)[C@H](NC(=O)[C@H](CC1CCCCC1)NC(=O)c1ccno1)C(=O)N1CCC2(CCc3ccccc32)CC1`, with “inactive”; and `Nc1ncnc2nc(-c3ccc(N4CCOCC4)nc3)cc(-c3cccc(Br)c3)c12`, with “inactive”; and `O=C(O)[C@@H](c1ccc(OCc2ccc3ccccc3n2)cc1)C1CCCC1`, with “inactive”.
On to `Cc1cc(Nc2nc(N[C@@H](C)c3ncc(F)cn3)ncc2Cl)n[nH]1`, for which the Potency result is “inactive”.
Same read-out and setting: then `CCOC(=O)C1=C[C@@]2(CC)CCCN3CCc4c(n1c1ccccc41)[C@H]32`, with “inactive”.
Still for that read-out and setting: then `CCN(CC)CCCC(C)Nc1nc(C)cc(Nc2ccc3nc(C)cc(N)c3c2)n1` (stereo unspecified), with “inactive”; and `CCCc1nn(C)c2c(=O)[nH]c(-c3cc(S(=O)(=O)N4CCN(C)CC4)ccc3OCC)nc12`, with “inactive”.
Still for that read-out and setting: to `CN[C@@H](C)C(=O)N[C@H]1CCCC[C@H]2CC[C@@H](C(=O)N[C@@H](c3ccccc3)c3cn(CCCCc4ccc(CCCCn5cc([C@@H](NC(=O)[C@@H]6CC[C@@H]7CCCC[C@H](NC(=O)[C@H](C)NC)C(=O)N76)c6ccccc6)nn5)cc4)nn3)N2C1=O` belongs “inactive”; to `O=c1[nH]c(-c2ccc(C(F)(F)F)cc2)nc2c1CSCC2`, “inactive”; to `Fc1ccc(Cl)cc1-c1nc(Nc2ccncc2)c2nccnc2n1`, “inactive”.
